# Gal4-VP16 FLuc: Gal4-VP16 reporter inhibition counter-screen; Potency, µM (titrated, usually from 53.6 µM), inactives show at the top dose activity, negative = inhibition, actives largely listed as inhibitors; AID 2546; 310,000 tested, 3.5% active; Drosophila S2 Gal4-VP16 UAS-luciferase, luminescence, 20 h;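 also: Gal4-VP16 expression switched on by copper sulfate through the metallothionein promoter; nearly all actives have a fitted effect of over 50% in size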
# RORgamma inh: inhibitors of mouse ROR gamma transcriptional activity; P51450; Drosophila S2 Gal4-RORgamma UAS-luciferase reporter, 20 h; Potency, µM (doses to about 53.6 µM), for inactives: at the highest dose activity change, negative = inhibition, most hits filed as inhibitors; 310,000 tested, 5.4% active; AID 2551; also: nearly all actives have a fitted effect of over 60% in size
#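 Drosophila Schneider cells stably carrying a metallothionein-driven Gal4 DBD–ROR gamma fusion and a UAS-Photinus luciferase reporter were exposed to compound for 1 hr, then induced with copper sulfate (700 uM final) for 20 hr at ambient temperature before luminescence reading.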
# DT40 TDP1 CPT: DT40-hTDP1 cell growth loss with CPT. chicken DT40 Tdp1-/-;hTDP1 cells + 20 nM CPT, ATP luminescence, 48 h. 420,000 tested, 12% active. Potency, µM (highest dose often 46.2 µM), inactives show at the top dose activity change, negative = growth inhibition, most hits filed as inhibitors. AID 686979; also: nearly all actives have a fitted effect of over 55% in size
#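 Cell growth measured by CellTiter-Glo luminescence after a minimum 48 h, 37 C compound exposure with 20 nM CPT in Tdp1-knockout DT40 cells stably expressing hTDP1, seeded 400/well; qHTS titration format.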
# 12-LOX inh: blocks human arachidonate 12S-lipoxygenase; AID 1671190; 580,000 tested, 1.1% active; Potency, µM (highest dose often 108 µM), for the others: at the top dose activity change, negative = inhibition, most hits filed as inhibitors; P18054; purified 12hLO, xylenol orange hydroperoxide absorbance
#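 Purified human 12hLO at 150 nM in 25 mM Hepes, 0.01% Triton X-100, pH 7.0, preincubated 15 min at room temperature with compound. Reaction started with 40 uM arachidonic acid, 30 min at room temperature. Hydroperoxide measured by Fe-xylenol orange, 573/405 nm absorbance ratio.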
# TDP1 cell noCPT: qHTS for Inhibitors of human tyrosyl-DNA phosphodiesterase 1 (TDP1): qHTS in cells in absence of CPT | DT40 Tdp1-/- hTDP1 cells, no CPT, ATP luminescence, 48 h | 420,000 tested, 15% active | AID 686978, 2013 | Potency, µM (titrated, usually from 46.2 µM), without a hit: at the highest dose activity change, negative = growth inhibition, most hits filed as inhibitors; also: nearly all actives have a fitted effect of over 55% in size
#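 Camptothecin absent (DMSO only). Human TDP1-complemented DT40 knockout cells, 400 cells/well, 37 °C for minimum 48 hr; ATP measured via CellTiter-Glo, 30 min dark incubation, luminescence.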
# ELG1 repair inh: inhibitors of ELG1-dependent DNA repair in HEK293T cells | Potency, µM (top dose mostly 46.1 µM), for the others: at the highest dose activity change, negative = inhibition, most hits filed as inhibitors | 330,000 tested, 2.3% active | HEK293T ELG1-luciferase reporter, luminescence, 16 h; DNA damage induced by 5-fluorouridine; also: nearly all actives have a fitted effect of over 55% in size
#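 5-Fluorouridine DNA damage + compound/DMSO, 2,000 cells/well, 16 h, 37 °C/5% CO2. ONE-Glo, 30 min RT, luminescence. Readout = decrease in reporter signal.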
# ELG1 FLuc counter: luciferase inhibition in cell-free luciferin readout for ELG1 hits; Potency, µM (doses to about 46.1 µM), for inactives: at the top dose activity change, negative = inhibition, usual class: inhibitors; 350 tested, 3% active; shares compounds with ELG1 repair inh; cell-free firefly luciferase luminescence counter-screen, ViewLux
# ELG1-Luc inh: inhibits ELG1-dependent DNA repair in HEK293T cells, confirmed; shares compounds with ELG1 repair inh; HEK293T ELG1-luciferase levels, luminescence; cells co-treated with 5-fluorouridine; Potency, µM (highest dose often 46.1 µM), inactives show at the top dose activity change, negative = inhibition, usual class: inhibitors; 670 tested, 68% active; AID 624248; also: nearly all actives have a fitted effect of over 55% in size
# Target sequence (Q96QE3 whole entry, looked up): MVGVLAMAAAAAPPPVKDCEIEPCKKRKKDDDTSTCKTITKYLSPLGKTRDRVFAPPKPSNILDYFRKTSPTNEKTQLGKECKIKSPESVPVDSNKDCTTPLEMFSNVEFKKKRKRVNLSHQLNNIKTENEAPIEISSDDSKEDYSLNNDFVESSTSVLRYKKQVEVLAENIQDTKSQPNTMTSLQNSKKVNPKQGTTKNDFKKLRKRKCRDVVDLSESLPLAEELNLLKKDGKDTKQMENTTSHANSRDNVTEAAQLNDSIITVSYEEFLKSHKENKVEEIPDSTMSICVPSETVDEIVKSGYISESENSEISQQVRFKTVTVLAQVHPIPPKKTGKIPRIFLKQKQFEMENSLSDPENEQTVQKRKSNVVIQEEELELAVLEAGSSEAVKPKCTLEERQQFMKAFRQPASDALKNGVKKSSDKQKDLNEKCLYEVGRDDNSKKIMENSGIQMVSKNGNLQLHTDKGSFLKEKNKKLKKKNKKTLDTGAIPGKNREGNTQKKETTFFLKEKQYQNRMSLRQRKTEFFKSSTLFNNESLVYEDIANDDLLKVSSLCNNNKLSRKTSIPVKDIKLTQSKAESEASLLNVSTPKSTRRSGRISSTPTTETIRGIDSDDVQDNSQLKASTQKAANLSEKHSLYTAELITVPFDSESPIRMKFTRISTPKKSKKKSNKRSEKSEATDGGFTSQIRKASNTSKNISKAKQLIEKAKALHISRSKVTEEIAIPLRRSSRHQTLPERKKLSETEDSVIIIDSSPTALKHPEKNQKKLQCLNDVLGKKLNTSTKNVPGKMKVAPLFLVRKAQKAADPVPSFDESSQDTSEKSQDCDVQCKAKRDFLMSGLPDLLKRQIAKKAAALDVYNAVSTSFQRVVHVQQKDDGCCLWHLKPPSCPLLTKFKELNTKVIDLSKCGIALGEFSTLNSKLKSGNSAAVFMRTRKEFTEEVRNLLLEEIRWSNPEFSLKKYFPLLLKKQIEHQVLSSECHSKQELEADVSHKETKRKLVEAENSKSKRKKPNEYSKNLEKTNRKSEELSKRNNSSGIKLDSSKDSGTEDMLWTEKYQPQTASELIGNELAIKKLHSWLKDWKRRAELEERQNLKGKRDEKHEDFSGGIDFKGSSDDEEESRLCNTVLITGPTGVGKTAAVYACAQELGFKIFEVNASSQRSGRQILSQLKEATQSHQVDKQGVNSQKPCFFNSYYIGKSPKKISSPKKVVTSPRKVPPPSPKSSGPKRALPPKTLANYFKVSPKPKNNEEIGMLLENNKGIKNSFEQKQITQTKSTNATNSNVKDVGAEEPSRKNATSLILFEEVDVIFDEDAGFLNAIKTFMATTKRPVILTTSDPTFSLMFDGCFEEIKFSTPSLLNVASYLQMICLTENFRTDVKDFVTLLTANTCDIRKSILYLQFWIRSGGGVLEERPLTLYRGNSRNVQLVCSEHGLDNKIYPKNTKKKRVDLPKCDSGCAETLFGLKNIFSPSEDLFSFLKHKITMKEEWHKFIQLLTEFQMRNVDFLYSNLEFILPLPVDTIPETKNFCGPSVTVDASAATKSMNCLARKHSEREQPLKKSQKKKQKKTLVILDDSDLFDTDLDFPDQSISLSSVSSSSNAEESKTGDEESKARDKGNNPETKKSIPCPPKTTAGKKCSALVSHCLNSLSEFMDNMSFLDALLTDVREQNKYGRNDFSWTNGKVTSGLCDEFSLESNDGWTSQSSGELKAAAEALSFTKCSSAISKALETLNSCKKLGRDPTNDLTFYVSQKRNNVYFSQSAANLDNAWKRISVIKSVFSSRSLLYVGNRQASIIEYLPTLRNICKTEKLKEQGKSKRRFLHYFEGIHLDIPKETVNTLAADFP
# ELG1 MMS Luc: MMS-stimulated human ELG1 repair inhibition, confirmed. shares compounds with ELG1 repair inh. HEK293T luciferase-tagged ELG1 level, MMS stimulated. Potency, µM (top dose mostly 46.1 µM), for the others: at the highest dose activity change, negative = inhibition, usual class: inhibitors. 670 tested, 53% active; also: nearly all actives have a fitted effect of over 60% in size
# ELG1 5FU viab: confirmation of ELG1 repair inhibitors: viability with 5FU | Potency, µM (titrated, usually from 46.1 µM), for the others: at the highest dose activity change, negative = viability loss, hits mostly cytotoxic | cell viability with 5-FU, ELG1-dependent repair | AID 624250 | 670 tested, under 10 active | shares compounds with ELG1 repair inh;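 also: ELG1-luc HEK293T cells cotreated with 5-fluorouridine at 10 µM final; viability measured 16 h after compound addition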
# ELG1 MMS viab: confirmation of ELG1 repair inhibitors: viability with MMS | 670 tested, 33% active | Cell viability with MMS, ELG1-dependent DNA repair | Potency, µM (highest dose often 46.1 µM), for the others: at the highest dose activity change, negative = viability loss, usual class: cytotoxic | AID 624251 | shares compounds with ELG1 repair inh;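 also: ELG1-luc HEK293T cells co-treated with 10 µM MMS; viability read 16 h after compound addition; nearly all actives have a fitted effect of over 60% in size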
# ELG1 unstim viab: affects unstimulated cell viability, ELG1 hit counter-screen; shares compounds with ELG1 repair inh; 900 tested, 8% active; AID 624252; cell viability counter-screen, unstimulated, luminescence; Potency, µM (doses to about 45.9 µM), for inactives: at the highest dose activity change, negative = loss of viability, hits mostly cytotoxic;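 also: compound exposure lasted 16 hours before reading; nearly all actives have a fitted effect of over 55% in size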
# FLuc enzyme: firefly luciferase inhibition counter-screen; 350 tested, 10% active; Potency, µM (highest dose often 57.5 µM), for the others: at the highest dose activity, negative = inhibition, hits mostly inhibitors; AID 624253; purified firefly luciferase, luminescence counter-screen; shares compounds with ELG1 repair inh
# Starred values were filed as active, the others as inactive; u = inconclusive; x = not tested or not shown; [ ] = dose if it differs, or a comment. The list is a sample of the results. Calls follow the shape of the dose curve; as a rule, active = well fitted curve in the direction sought with a large enough effect; inconclusive = small, poorly fitted or top-dose-only effect, or another doubt; inactive = no such curve, though single readings can be large; an effect the other way counts as inactive or inconclusive. % is scaled to controls: 0 for no effect and ±100 for the full control effect; potency is read from the fitted curve at half-maximal effect.
SMILES,Gal4-VP16 FLuc,RORgamma inh,DT40 TDP1 CPT,12-LOX inh,TDP1 cell noCPT,ELG1 repair inh,ELG1 unstim viab,others
CCOc1ccc(C(=O)NC2CCN(c3cc(-c4ccccc4)[nH]n3)CC2)cc1,x,x,x,32%,x,x,x,
CC(C)C(=O)c1cc2c(cc1NC(=O)c1ccccc1)OCCO2,-1%,-1%,-3%,-13%,-20%,0%,x,
CC[C@H]1CN(S(=O)(=O)c2ccccc2)CC[C@H]1CC(=O)NCc1cccnc1,x,x,x,22%[176 µM],x,x,x,
Cn1cccc1C(=O)OCC(=O)Nc1sccc1C#N,x,x,-21%,-3%,-9%,u,0%,
C=CCNC(=O)C1CCN(c2ccc(S(=O)(=O)N3CCOCC3)cc2Cl)CC1,-8%,u,-9%,-1%,-29%,u,x,
Cc1cc(C)n(/N=C/c2ccc(O)cc2)c(=O)c1C#N,2%,21%,-22%,-32%,-18%,8%,x,
Cn1c(CCN2CCOCC2)nc2cc(NC(=O)COc3ccc([N+](=O)[O-])cc3)ccc21,-2%,3%,-26%,-9%,-6%,-25%,x,
COc1ccc(CCNc2nc(-c3cccnc3)nc3ccccc23)cc1OC,3%,6%,13µM*,-15%,9.2µM*,2.6µM*,u,ELG1 FLuc counter=14%;ELG1-Luc inh=3.2µM*;ELG1 MMS Luc=13µM*;ELG1 5FU viab=u;ELG1 MMS viab=u;FLuc enzyme=u
O=C(CSc1nnc(-c2cccnc2)o1)Nc1ccccn1,9%,27%,-30%,0%,-17%,u,u,ELG1 FLuc counter=193%;FLuc enzyme=-3%
COc1ccc(-c2cc3cc4c(cc3cn2)OCO4)cc1,x,x,-20%,-20%,-18%,u,u,ELG1 FLuc counter=-2%;FLuc enzyme=0.41µM*
Cc1cnn(CCC(=O)NC2CCc3nnc(C)n3CC2)c1 (stereo not drawn),x,x,x,107%,x,x,x,

# Compound activity deposited in PubChem BioAssay by National Center for Advancing Translational Sciences (NCATS).
